Only some compounds are listed: those with a hit (about 4.7% of all), similar ones and a draw of the others.
TRHR ag – agonists of human TRH receptor. P34981. TRHR cells, calcium flux fluo-8, FDSS agonist mode. hit rate 0.18% among 360,000. activation, % at 2 µM; note: 0% is about no effect
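TRHR-expressing cells loaded with fluo-8 calcium dye; 23 nL library compound pin-transferred, kinetic FDSS fluorescence (Ex 480/Em 530) recorded about 180 s for agonist-induced calcium release, before a 10 nM TRH EC20 addition for potentiator mode.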
D1 ag – human D1 receptor agonism; HEK293 T-REx D1 cells, calcium flux, agonist mode; hit rate 1% among 360,000; activation, % at 2 µM; note: 0% is about no effect
Target sequence (P21728 whole entry, looked up): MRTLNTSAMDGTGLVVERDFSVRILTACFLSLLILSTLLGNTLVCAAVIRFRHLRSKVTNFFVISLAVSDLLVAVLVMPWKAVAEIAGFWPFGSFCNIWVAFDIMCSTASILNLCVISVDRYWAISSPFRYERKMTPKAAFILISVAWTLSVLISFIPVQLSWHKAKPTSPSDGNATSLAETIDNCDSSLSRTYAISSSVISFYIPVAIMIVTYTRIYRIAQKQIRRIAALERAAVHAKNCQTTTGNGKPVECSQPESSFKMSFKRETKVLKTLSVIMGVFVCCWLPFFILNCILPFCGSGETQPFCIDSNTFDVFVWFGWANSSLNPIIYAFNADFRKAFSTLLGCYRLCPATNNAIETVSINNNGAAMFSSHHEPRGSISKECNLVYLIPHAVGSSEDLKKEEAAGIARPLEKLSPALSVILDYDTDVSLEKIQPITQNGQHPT
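Agonism was scored from calcium flux recorded over 180 s (1 read/s) after pintool compound addition, following a 10-cycle baseline. Cells were inducible force-coupled HEK293 TREx D1, plated overnight at 30 C and loaded with no-wash calcium dye.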
D1 antag – antagonists of human D1 dopamine receptor | P21728 | HEK293 TREx D1 cells, calcium flux, dopamine EC80; hits give low values | activity change, negative = inhibition, % at 10 µM | hit rate 3.2% among 360,000 | AID 504652; in the data active = activity change below about -30%; note: % is set by controls: 0 for no effect and ±100 for the full control effect
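Using tetracycline-induced force-coupled D1 Hek293 cells and a calcium dye, signals were followed for 180 s after compound, then for 180 s after EC80 dopamine, to detect inhibitors.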
TRHR enhancer – allosterically enhances the human TRH receptor | AID 493056 | hit rate 0.66% among 360,000 | enhancement, % at 2 µM | P34981 | TRHR cells, fluo-8 calcium fluorescence, EC20 TRH enhancement; in the data active = enhancement above about 30%; note: 0% is about no effect
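TRHR-expressing cells loaded with fluo-8 calcium dye were read kinetically (ex 480/em 530) during compound addition, then stimulated with an EC20 of TRH (10 nM final). Enhancement of the Gq-mediated intracellular calcium response was scored.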
D1 potentiator – human D1 dopamine receptor positive modulation | HEK293 TREx D1 cells, calcium flux, dopamine EC20 potentiation | P21728 | AID 504651 | potentiation, % at 10 µM | hit rate 0.036% among 360,000; in the data active = potentiation above about 30%; note: 0% is about no effect
* marks the source's active call; other numbers are inactive results; ! = not active in a repeat. Cut-off read from the data, not from the text of the source, unless noted: active = activation above about 30%; inactive = the rest.

How did CCC1CN(C(=O)NCc2ccc(F)cc2)c2ccccc2O1 (stereo not given) do in these assays?
TRHR ag: -0.3; D1 ag: -0.7; D1 antag: -56.4*!; TRHR enhancer: 3.3; D1 potentiator: -5.7

How did CCOc1ccc(N=C2NC(=O)S/C2=C\c2ccc(Cl)cc2)cc1 do in these assays?
TRHR ag: 1.5; D1 ag: 1.1; D1 antag: -10.3; TRHR enhancer: -5.2; D1 potentiator: -1.5

What do the screens show for `Cc1ccc(S(=O)(=O)CC(=O)c2ccccc2)cc1`?
TRHR ag: 0.6; D1 ag: 3.0; D1 antag: -2.1; TRHR enhancer: -0.1; D1 potentiator: -2.4

Results for O=C(NC1CCCCC1)C1CCN(S(=O)(=O)c2cccc3cccnc23)CC1 ?
TRHR ag: -0.3; D1 ag: 2.6; D1 antag: -65.3*; TRHR enhancer: -2.5; D1 potentiator: -8.9

Results for COc1ccc(C(=O)C(C)OC(=O)CCN2C(=O)C3CC=CCC3C2=O)cc1 (stereo not given) ?
TRHR ag: -0.4; D1 ag: 0.5; D1 antag: -35.0*; TRHR enhancer: 16.3; D1 potentiator: -0.1

Results for O=C(COc1ccc(Cl)cc1)NCCc1csc(-c2ccc(C(F)(F)F)cc2)n1 ?
TRHR ag: 0.8; D1 ag: 10.4; D1 antag: -35.9*; TRHR enhancer: 10.7; D1 potentiator: -3.4

What do the screens show for `COc1ccc(C(CNC(=O)c2ccc(C)c(S(=O)(=O)Nc3ccccc3OC)c2)N2CCCC2)cc1` (stereo not given)?
TRHR ag: 0.4; D1 ag: 14.3; D1 antag: -38.4*; TRHR enhancer: -4.6; D1 potentiator: -0.7

What do the screens show for `Cc1[nH]c2ccccc2c1SCC(=O)N1CCN(c2ccccc2)CC1`?
TRHR ag: 0.4; D1 ag: -1.4; D1 antag: -43.2*; TRHR enhancer: 11.0; D1 potentiator: -7.3

How did CCOc1ccc(OC(=O)c2cn(-c3ccc(C)cc3)c(=O)c3ccccc23)cc1 do in these assays?
TRHR ag: 0.7; D1 ag: 1.3; D1 antag: 2.6; TRHR enhancer: -10.6; D1 potentiator: 4.4

How did Cc1ccc(C(=O)C(C)OC(=O)CNC(=O)c2ccc(Br)o2)cc1 (stereo not given) do in these assays?
TRHR ag: -1.7; D1 ag: -1.7; D1 antag: 14.3; TRHR enhancer: -4.2; D1 potentiator: -5.7

Results for Cc1cc(C)cc(NCc2cc3c(cc2[N+](=O)[O-])OCO3)c1 ?
TRHR ag: -0.4; D1 ag: 2.8; D1 antag: -33.4*; TRHR enhancer: -0.8; D1 potentiator: -2.3

Results for O=C(Nc1cccs1)Nc1ccc(Br)cc1F ?
TRHR ag: -0.9; D1 ag: 16.6; D1 antag: -31.6*; TRHR enhancer: 20.6; D1 potentiator: 0.6

What do the screens show for `CC1CCc2onc(C(=O)N3CCN(c4ccc(Cl)cc4)CC3)c2C1` (stereo not given)?
TRHR ag: -0.8; D1 ag: 4.9; D1 antag: -1.8; TRHR enhancer: 7.2; D1 potentiator: -4.4

What do the screens show for `Cc1ccc(S(=O)(=O)Nc2ccc(NC(=O)c3c(F)c(F)c(F)c(F)c3F)cc2)cc1`?
TRHR ag: 3.6; D1 ag: 46.6*; D1 antag: -8.0; TRHR enhancer: -1.8; D1 potentiator: -7.5

What do the screens show for `CC(=O)N=Cc1c(C)c(C#N)c(=O)n(C)c1O`?
TRHR ag: -1.9; D1 ag: 10.1; D1 antag: -56.7*; TRHR enhancer: -3.6; D1 potentiator: -9.3

What do the screens show for `Cc1ccc(CNC(=O)Cn2ccn(-c3ccc(F)cc3)c(=O)c2=O)cc1`?
TRHR ag: -0.1; D1 ag: 0.4; D1 antag: 7.2; TRHR enhancer: 3.7; D1 potentiator: 2.1

What do the screens show for `CC(=O)Nc1cccc(-c2nc3ccccc3[nH]2)c1`?
TRHR ag: -1.8; D1 ag: 3.5; D1 antag: -4.0; TRHR enhancer: -1.1; D1 potentiator: -7.8

Results for Cn1c(=O)n(CC#N)c2ccccc21 ?
TRHR ag: 0.0; D1 ag: 3.2; D1 antag: 5.0; TRHR enhancer: 1.4; D1 potentiator: -2.6

What do the screens show for `Cc1ccc2nc3sc(C(=O)N4CCCc5ccccc54)c(N)c3cc2c1`?
TRHR ag: 9.0; D1 ag: 36.4*; D1 antag: 9.4; TRHR enhancer: -4.6; D1 potentiator: -1.1

How did COc1ccc(CCCc2nnc(SCC(=O)Nc3ccc(C)c(C)c3)o2)cc1 do in these assays?
TRHR ag: -0.2; D1 ag: 2.8; D1 antag: -32.2*!; TRHR enhancer: -4.2; D1 potentiator: -2.8

What do the screens show for `CC/C(=N/Nc1cccc(Cl)c1)c1cnnc(SC)n1`?
TRHR ag: 0.8; D1 ag: 1.5; D1 antag: -37.4*; TRHR enhancer: 6.5; D1 potentiator: -9.8

How did O=[S+]([O-])(c1ccc2c(c1)OCCO2)N1CCN([S+](=O)([O-])c2cc(Cl)ccc2F)CC1 do in these assays?
TRHR ag: 2.2; D1 ag: 1.5; D1 antag: -11.9; TRHR enhancer: -3.9; D1 potentiator: 16.7

Results for FC(F)Sc1ccc(NC(=S)NC2CCCC2)cc1 ?
TRHR ag: 0.8; D1 ag: 29.7; D1 antag: -34.2*; TRHR enhancer: -3.2; D1 potentiator: -3.5

Results for CCOc1ccccc1CNC(=O)CCCn1ncn2c(cc3occc32)c1=O ?
TRHR ag: 0.5; D1 ag: 0.6; D1 antag: -39.5*!; TRHR enhancer: -4.1; D1 potentiator: -1.8

How did CCOc1ccccc1C(=O)NCc1ccc2c(c1)CCN2C(C)=O do in these assays?
TRHR ag: -0.1; D1 ag: 1.8; D1 antag: -9.1; TRHR enhancer: 9.9; D1 potentiator: -2.0

How did C=C(C)COc1ccc(-c2[nH]ncc2Oc2cccc(OC)c2)c(O)c1 do in these assays?
TRHR ag: 0.2; D1 ag: 5.3; D1 antag: -38.6*; TRHR enhancer: 1.7; D1 potentiator: -4.5

What do the screens show for `Cc1ccc2c(c1)N(C(=O)CCC(=O)NCCCN1CCOCC1)CC(C)O2` (stereo not given)?
TRHR ag: 0.0; D1 ag: 0.8; D1 antag: 1.2; TRHR enhancer: 0.5; D1 potentiator: -12.8

Results for CN(C)C=Nc1ccccc1C1C=NNC1=O (stereo not given) ?
TRHR ag: 1.0; D1 ag: 1.2; D1 antag: -34.3*; TRHR enhancer: -6.0; D1 potentiator: -4.8

How did Cc1ccc(S(=O)(=O)n2nc(OC(=O)c3cccs3)cc2N)cc1 do in these assays?
TRHR ag: -0.7; D1 ag: 21.6; D1 antag: 4.4; TRHR enhancer: 9.3; D1 potentiator: -10.4

How did Cc1c(C(=O)Nc2ccc(S(=O)(=O)N(C)C3CCN(C)CC3)cc2)oc2ccccc12 do in these assays?
TRHR ag: 0.8; D1 ag: 32.2*; D1 antag: -29.6; TRHR enhancer: -2.4; D1 potentiator: -5.5

What do the screens show for `Cc1ccccc1NC(=O)Cn1nc(C(F)(F)F)cc1C1CC1`?
TRHR ag: 0.4; D1 ag: 2.8; D1 antag: 3.0; TRHR enhancer: 0.8; D1 potentiator: -0.5
